We go through 74 compounds from PubChem BioAssay AID449728 (The Scripps Research Institute Molecular Screening Center, 2010).

SMILES strings stand for the structures. Out of some 330,000 compounds screened, about 900 (0.27%) were called active.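 How the source made its calls: active means inhibition above the campaign's mean inhibition across all tested compounds plus 3 SD (cut at about 9.9% in these data); inactive means the rest.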 The sample as a whole holds a higher share of actives than the screen did.

This assay is described as follows: bacterial viability reduction in E. coli – absorbance, OD600, counter-screen for AddAB inhibitor project, primary screen (AID 449728).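 Further: uninfected addAB+ strain grown without phage in ampicillin broth; 0% = DMSO wells and 100% = ciprofloxacin 0.95 µg/ml wells.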 The following applies: E. coli V3065 growth, 18 h, at 11.9 µM, stronger effect = higher value. Background: The purpose of a counterscreen is to sort out artefacts and off-target activity.
In the case of `CN1CCN(c2cc3c(cc2F)c(=O)c(C(=O)O)cn3CCF)CC1`, the inhibition is 100% (active).
With `C=C1c2c(Cl)ccc(O)c2C(O)=C2C(=O)[C@]3(O)C(O)=C(C(N)=O)C(=O)[C@@H](N(C)C)[C@@H]3[C@@H](O)C12` (some centres undefined) the figure was 103% (active); with `COCCCNC(=O)C1CCC(CNS(=O)(=O)c2ccc(OC)cc2)CC1` (centres undefined), -1.01% (inactive).
For `O=C(Nc1ccc2nc3n(c(=O)c2c1)CCCC3)c1ccc(Cl)nc1`, the inhibition was -2.17% (inactive).
As to `Cc1c(C=O)c2ccccc2n1CC(=O)O`, the inhibition was 2.1% (inactive).
On to `Cc1ccc(C23CC4CC(CC(C(=O)NCC(=O)O)(C4)C2)C3)cc1`, for which the inhibition was 1% (inactive).
In the case of `CCOC(=O)c1c(CC(C)C)csc1/N=C/C1=C(O)CCCC1=O`, the inhibition is -1.62% (inactive).
Turning to `COc1ccc(C)cc1NC(=O)c1[nH]c(C)c(C(C)=O)c1C`, the inhibition is -0.41% (inactive).
For the compound `O=C(NCc1cccs1)c1ccc2c(c1)ncn2C1CCCC1`, the inhibition was -2.5% (inactive).
Take `NNC(=O)c1ccc(COCC(F)(F)C(F)F)cc1`: the inhibition was 3.04% (inactive).
In the case of `COC(=O)N/N=C/c1cn(CCCOc2ccc(C)cc2)c2ccccc12` it was -2.32% (inactive).
For the compound `Cc1nnc(N/N=C/c2ccccn2)[nH]c1=O`, the inhibition is 12.1% (active).
In the case of `O=C(O)c1cccc(NC(=S)N/N=C/c2c[nH]c3ccccc23)c1`, the inhibition was 0.08% (inactive).
In the case of `CCCc1nc(N)nc2c1C(=O)CC(C)(C)C2` it was 0% (inactive); in that of `CCOc1ccc(OCCSc2nc3ccccc3n2CC(=O)O)cc1`, -0.94% (inactive); in that of `COc1ccc(S(=O)(=O)N2CCOCC2)cc1NC(=O)CSc1ncnc2ccccc12`, -2.21% (inactive).
On to `COc1ccc(NC(=O)CCn2ccnc2)c(OC)c1`, for which the inhibition was -1.17% (inactive).
Consider `C=CCNC(=O)c1cc(-c2ccccc2O)on1`, for which the inhibition is 85.1% (active).
As for `COC(=O)c1c(NC(=O)COC(=O)[C@@H](NS(=O)(=O)c2ccccc2)C(C)C)sc2c1CCC2`, the inhibition is -2.57% (inactive).
On to `CCCCC(=O)Nc1nnc(S(=O)(=O)N(C)Cc2ccco2)s1`, for which the inhibition was 1.69% (inactive).
In the case of `Nc1nonc1-n1nnc(C(=O)N/N=C/c2cc(Br)ccc2O)c1CSC1=NCCS1`, the inhibition was 12.6% (active).
`CCCCNC(=O)c1cn(CC)c2cc(N3CCN(C(=O)c4ccco4)CC3)c(F)cc2c1=O`: the inhibition is 5.88% (inactive).
As to `COc1ccc(C(=O)c2c3ccc([N+](=O)[O-])cc3[n+]([O-])n2CCCN)cc1`, the inhibition is 9.95% (active).
Regarding `Cc1[nH]nc(SCC(=O)NCC(C)C)c1[N+](=O)[O-]`, the inhibition is -0.08% (inactive).
As for `Cc1ccc(-n2c(C)nnc2SCC(=O)NC2CC2)cc1`, the inhibition is 0.84% (inactive).
For `O=C(CC1SC(N2CCCC2)=NC1=O)Nc1ccc(C(=O)NCCc2ccc(F)cc2)cc1` (centres undefined), the inhibition is -1.3% (inactive).
As to `NC(=O)NCCCC(=O)O`, the inhibition is -0.17% (inactive).
Take `CN(Cc1ccco1)S(=O)(=O)c1nnc(NC(=O)c2ccccc2)s1`: the inhibition is 0% (inactive).
On to `CC(C)(C)NC(=O)COC(=O)c1cc(Cl)ccc1[N+](=O)[O-]`, for which the inhibition was 16% (active).
For `CN1CCN(C(c2cc3cc4c(cc3[nH]c2=O)OCCO4)c2nnnn2C2CCCC2)CC1` (centres undefined), the inhibition is 0.75% (inactive).
Take `O=C1CN(C(=O)COC(=O)C2CC(=O)N(Cc3ccco3)C2)c2ccccc2N1` (centres undefined): the inhibition was -0.37% (inactive).
Consider `COC(=O)c1ccc(COC(=O)c2cnccn2)cc1`, for which the inhibition is -0.61% (inactive).
In the case of `O=C(O)C(c1ccccc1)N1C(=O)/C(=C\c2ccc(-c3cccc(Cl)c3)o2)SC1=S` (centres undefined), the inhibition is -3.78% (inactive).
Regarding `O=C(NCC1CCCO1)C(C(=O)c1ccccc1)n1cc(Cl)ccc1=O` (centres undefined), the inhibition is 96.6% (active).
As for `COc1ccc([C@H]2CC(=O)C=C(/C=C/c3ccccc3)C2)cc1`, the inhibition was -0.71% (inactive).
As for `CCOC(=O)N1CCN(Cc2nc3cc(NC(=O)CC)ccc3n2CC)CC1`, the inhibition was -0.18% (inactive).
In the case of `COc1ccc(OC)c(CCNC(=O)c2nn(C)c3c2CS(=O)(=O)c2ccccc2-3)c1`, the inhibition is 0.84% (inactive).
Take `CCCCCCCCCCCC(=O)O`: the inhibition is -2.17% (inactive).
For `COCCn1c(SCC(=O)Nc2cc(OC)ccc2OC)nc2c(c1=O)SC(C)C2` (centres undefined), the inhibition was -0.66% (inactive).
In the case of `Cc1cc2c(cc1C)[n+](C)cn2CC(O)COCC1CC=CCC1` (centres undefined), the inhibition is -1.13% (inactive).
In the case of `O=C(CN1CCN(c2ccccn2)CC1)Nc1ccc(Br)cc1`, the inhibition was 2.27% (inactive).
For the compound `O=C1c2ccccc2C(=O)C1c1ccccc1F`, the inhibition is 1.08% (inactive).
With `COc1cccc(/C=N/Nc2ncc(C(F)(F)F)cc2Cl)c1O`, the inhibition is 15.6% (active).
On to `Cc1cc(=O)oc2cc(OCC(=O)N3CCN(c4ccc(F)cc4)CC3)c(Cl)cc12`, for which the inhibition is 1.94% (inactive).
Take `O=C(COC(=O)c1cc(S(=O)(=O)N2CCCCC2)ccc1Cl)NCc1ccco1`: the inhibition was -0.84% (inactive).
Take `O=C(NCC1CCCO1)/C(=C/c1ccc(Cl)cc1)NC(=O)c1ccccc1` (centres undefined): the inhibition was 0.6% (inactive).
With `COC(=O)c1oc2ccc(Br)cc2c1NC(C)=O` the figure was 1.03% (inactive); with `COC(=O)N/N=C/c1c[n+]([O-])c2ccccc2[n+]1[O-]`, 93.8% (active).
In the case of `O=C(O)CCCC(=O)Nc1ccc(Oc2cccc(C(F)(F)F)c2)nc1`, the inhibition is 1.79% (inactive).
As to `O=C(Nc1cccc(O)c1)c1ccc(C(=O)c2ccccc2)o1`, the inhibition is 0.43% (inactive).
With `CCOC(=O)C1=C(C)N=C2c3ccccc3C(=O)C2C1c1ccc(Br)cc1` (centres undefined), the inhibition is 0.42% (inactive).
With `C/[N+]([O-])=C\c1ccc([N+](=O)[O-])o1` the figure was 15.4% (active); with `Cc1ccc(C)c(OCCC(=O)OCC(=O)NC(=O)NCc2ccccc2)c1`, 0.73% (inactive); with `CCOc1ccc(/C=C/C(=O)OCC(=O)c2ccccc2OC)cc1OC`, 2.19% (inactive).
With `COC(=O)C1=C(C)N(C)C(=O)NC1c1ccc([N+](=O)[O-])o1` (centres undefined), the inhibition was 0.52% (inactive).
Regarding `O=C(Cc1c(F)cccc1Cl)Nc1ncc([N+](=O)[O-])s1`, the inhibition is 7.15% (inactive).
For `O=S(=O)(Nc1ccc(-n2cnnn2)cc1)c1ccc(Cl)cc1`, the inhibition was 1.06% (inactive).
On to `COc1ccc(/C=C/C(=O)c2cc(Br)ccc(=O)c2O)cc1`, for which the inhibition was 10.9% (active).
For the compound `CCCCCOc1ccc(CSC2=NCCN2)cc1[N+](=O)[O-]`, the inhibition is 0.17% (inactive).
For `COc1cc(C(=O)NC(=S)NCc2ccco2)cc(OC)c1OC`, the inhibition was 14.7% (active).
For the compound `O=C(NCc1ccncc1)C(=O)NCc1ccco1`, the inhibition was -0.95% (inactive).
Regarding `Cc1nnc(N/N=C/C2CC=CCC2)[nH]c1=O` (centres undefined), the inhibition was -0.18% (inactive).
`CC(=O)Nc1ccc(S(=O)(=O)N(CCc2ccccc2)CC(=O)N/N=C/c2ccc(C(=O)O)cc2)cc1`: the inhibition is 2.71% (inactive).
For the compound `CCCC(=O)OCC(=O)Nc1cc(Cl)ccc1[N+](=O)[O-]`, the inhibition is 0.59% (inactive).
Turning to `COc1ccc(OCc2nnc3n2N=C(c2ccccc2)C(CC(=O)O)S3)cc1` (centres undefined), the inhibition was -0.43% (inactive).
Take `COc1cccc(-c2sc3ccc(OC)cc3c2-c2ccc(OCCN3CCCCC3)cc2)c1`: the inhibition was -0.53% (inactive).
Turning to `CCn1c(=O)cc(SCC(=O)NCc2ccc3c(c2)OCO3)c2ccccc21`, the inhibition was -0.5% (inactive).
As to `COc1c(N2CCN(C(=S)Nc3ccccc3F)C(C)C2)c(F)cc2c(=O)c(C(=O)O)cn(C3CC3)c12` (centres undefined), the inhibition was 99% (active).
`O=C(Nc1cccc2c1N(C(=O)c1ccco1)CCC2)c1ccco1`: the inhibition is 0.81% (inactive).
On to `C=CCNC(=O)c1csc(-c2ccccc2)n1`, for which the inhibition was -0.67% (inactive).
`C=CC1=C(C(=O)O)N2C(=O)[C@@H](NC(=O)/C(=N/OCC(=O)O)c3csc(N)n3)[C@H]2SC1`: the inhibition was 97.6% (active).
Take `C=CCn1c(=O)c(C(=O)NCc2ccc3c(c2)OCO3)c(O)c2ccccc21`: the inhibition is 13.5% (active).
As for `Cc1ccc(NC(=O)CCCNC(=O)c2ccc(Cl)cc2)cc1S(=O)(=O)N1CCOCC1`, the inhibition was -1.94% (inactive).
In the case of `CCCCNC(=O)Nc1c(C)cc(SC#N)cc1C`, the inhibition was 2.5% (inactive).

What is called inhibition is the drop in the measured response relative to a control, in per cent.
